JMJD2A Tudor inh = blocks the human JMJD2A Tudor domain; AID 504339; O75164; AlphaScreen JMJD2A-Tudor / H3K4me3 peptide binding; Potency, µM (doses to about 114 µM), for the others: at the top dose activity change, negative = inhibition, most hits filed as inhibitors; hit rate 4.4% among 390,000; note: % is set by controls: 0 for no effect and ±100 for the full control effect; nearly all actives have a fitted effect of over 50% in size
Target sequence (O75164 whole entry, looked up, the tested form may be a part): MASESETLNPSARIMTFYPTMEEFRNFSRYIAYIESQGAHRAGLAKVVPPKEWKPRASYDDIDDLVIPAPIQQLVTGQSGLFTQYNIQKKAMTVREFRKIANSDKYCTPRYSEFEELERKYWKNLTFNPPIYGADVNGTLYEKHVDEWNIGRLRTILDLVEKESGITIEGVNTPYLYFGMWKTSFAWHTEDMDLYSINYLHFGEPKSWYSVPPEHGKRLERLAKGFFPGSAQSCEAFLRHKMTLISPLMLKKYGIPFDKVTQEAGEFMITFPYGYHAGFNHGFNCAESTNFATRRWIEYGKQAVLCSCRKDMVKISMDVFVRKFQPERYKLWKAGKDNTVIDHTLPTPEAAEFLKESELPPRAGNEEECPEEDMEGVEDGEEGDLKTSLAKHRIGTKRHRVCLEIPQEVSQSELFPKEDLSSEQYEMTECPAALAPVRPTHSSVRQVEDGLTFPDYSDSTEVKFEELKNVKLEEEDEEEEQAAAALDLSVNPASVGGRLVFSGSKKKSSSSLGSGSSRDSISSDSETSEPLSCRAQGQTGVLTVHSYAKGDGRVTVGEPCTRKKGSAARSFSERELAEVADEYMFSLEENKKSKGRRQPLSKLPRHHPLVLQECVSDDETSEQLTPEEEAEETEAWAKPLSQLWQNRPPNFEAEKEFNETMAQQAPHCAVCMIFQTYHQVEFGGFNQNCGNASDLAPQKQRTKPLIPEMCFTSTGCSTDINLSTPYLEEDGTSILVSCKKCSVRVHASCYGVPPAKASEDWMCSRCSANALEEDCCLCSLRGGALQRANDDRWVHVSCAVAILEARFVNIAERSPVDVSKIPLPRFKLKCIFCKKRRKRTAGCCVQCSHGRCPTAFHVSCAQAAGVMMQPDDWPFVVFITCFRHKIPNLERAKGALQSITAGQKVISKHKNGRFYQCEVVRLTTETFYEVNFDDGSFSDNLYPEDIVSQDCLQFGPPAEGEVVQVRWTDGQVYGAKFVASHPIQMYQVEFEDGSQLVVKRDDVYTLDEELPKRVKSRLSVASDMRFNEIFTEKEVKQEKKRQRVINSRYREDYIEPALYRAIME
HP1b binding inh = blocks HP1-beta chromodomain binding to methylated histone tails. hit rate 0.56% among 390,000. Potency, µM (titrated, usually from 114 µM), without a hit: at the highest dose activity change, negative = inhibition, usual class: inhibitors. P83916. AlphaScreen HP1-beta / biotin-H3K9me3 peptide binding; note: nearly all actives have a fitted effect of over 70% in size
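HP1-beta protein (50 nM final) preincubated 30 min at room temperature with biotinylated H3(1-18)K9me3 peptide (50 nM) in PBS pH 7.4, 0.01% Tween-20, then compound added for 30 min. AlphaScreen streptavidin donor/nickel chelate acceptor beads (10 ug/mL final), 30 min dark, luminescence read.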
PLK1 PBD inh = PLK1 (human) polo-box domain binding inhibition; P53350; hit rate 2.8% among 360,000; Potency, µM, without a hit: max response, negative = inhibition, actives largely listed as inhibitors; Plk1 PBD binding of FITC phosphopeptide, fluorescence polarization; note: series mostly up to about 57 µM; % is set by controls: 0 for no effect and ±100 for the full control effect; nearly all actives have a fitted effect of over 65% in size
BAZ2B inh = inhibitors of human BAZ2B bromodomain; AlphaScreen BAZ2B-H3K14Ac peptide displacement; Potency, µM (series often up to 114 µM), for the others: top-dose activity change, negative = inhibition, usual class: inhibitors; hit rate 4.4% among 360,000; note: % is set by controls: 0 for no effect and ±100 for the full control effect; nearly all actives have a fitted effect of over 60% in size
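AlphaScreen luminescence quantifies BAZ2B engagement of H3K14Ac peptide; the protein and biotinylated peptide are both at 50 nM final, buffer PBS pH 7.4 with 0.01% Tween-20, all steps at room temperature.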
Sfp inh = inhibitors of Bacillus subtilis Sfp phosphopantetheinyl transferase; AID 1490; hit rate 3.5% among 310,000; Potency, µM, without a hit: largest response in the series, negative = inhibition, usual class: inhibitors; Q9F4F7; Biochemical Sfp PPTase activity, qHTS;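 note: the enzyme is Sfp with the accession as filed and its product quenches rhodamine fluorescence; 0% = enzyme reaction without inhibitor and -100% = no enzyme wells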
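Fluorescence-quenching assay with 15 nM Sfp, 5 uM rhodamine-CoA and 12.5 uM BHQ-2-labelled ybbR peptide in pH 7.6 Hepes/MgCl2 buffer. Enzyme was pre-incubated with compound for 15 min at room temperature. Rate was taken from the 30-min fluorescence change (525/598 nm).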
G9a inh = inhibitors of human histone lysine methyltransferase G9a. AID 504332. G9a H3K9 monomethylation, AlphaScreen, 2 h. Potency, µM (series often up to 102 µM), for the others: at the top dose activity, negative = inhibition, most hits filed as inhibitors. hit rate 8.8% among 350,000. Q96KQ7; note: % is set by controls: 0 for no effect and ±100 for the full control effect; nearly all actives have a fitted effect of over 75% in size
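AlphaScreen read-out: biotin-H3K9 peptide (500 nM) methylation by 20 nM enzyme with 20 uM SAM, 2 h at room temperature after 15 min compound preincubation; anti-monomethyl H3K9 antibody plus donor/acceptor beads, 10 min dark.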
* = called active by the depositor; ? = inconclusive; . = no result given; ! = not active in a repeat; [ ] = dose if it differs, or a comment. Sampled rows, rich in hits. Any-hit rate of the full collection: about 12%. Calls come from the whole dose curve; as a rule, active = well fitted curve in the direction sought with a large enough effect; inconclusive = small, poorly fitted or top-dose-only effect, or another doubt; inactive = no such curve, though single readings can be large; an effect the other way counts as inactive or inconclusive. Potency is the fitted concentration of half-maximal effect.

SMILES	JMJD2A Tudor inh	HP1b binding inh	PLK1 PBD inh	BAZ2B inh	Sfp inh	G9a inh
COc1ccccc1N1CCN(C(=O)c2cc3c(C)nc4ccccc4c3o2)CC1	-33%	24%	-12%	?	-12%	50µM*
NC(=O)CSc1nnc(-c2ccco2)n1-c1ccccc1	7%	58%	-5%	-9%	7%	19%[0.501 µM]
CCCSc1nnc(NC(=O)c2cc(=O)c3ccccc3o2)s1	-10%	26%	.	-3%	.	-33%[59 µM]
CCOc1ccc(C(c2c(NC(=O)c3ccccc3)sc(C)c2C)N2CCN(CCO)CC2)cc1 (stereo not given)	?	-13%	-1%	?	-17%	?
Cc1cccc(C)c1NS(=O)(=O)c1ccc(F)cc1	-12%[11.4 µM]	-6%	?	4%	12%	1%
C=CCc1c(C)nc2c(C)cccc2c1SC(=N)N	18%	65%	-2%	-2%	56µM*	.
COCCn1c(=NC(=O)c2cc(Cl)sc2Cl)sc2cc(S(N)(=O)=O)ccc21	-7%	16%	-5%	-8%	11%	28µM*
COc1ccc(CN2C(=O)C(CC(=O)NCCN3CCOCC3)CC(C(=O)N3CCOCC3)=C2C)cc1 (stereo not given)	.	.	-1%	.	.	.
COc1cccc(N2CCN(C(=O)c3cc(-c4ccccc4)nc4c3cnn4C(C)C)CC2)c1	?	-17%	-5%	.	.	.
Cc1cc(C)n(/N=C/c2ccc(O)cc2)c(=O)c1C#N	-31%[57.1 µM]	13%	30µM*	-9%	10%	-1%
CCOC(=O)c1cc2ccccc2n1C1CCN(CCc2ccccc2)CC1	.	.	-4%	.	.	.
O=C(Nc1nc(-c2cccs2)cs1)c1ccc(Cl)cc1	17%[57.1 µM]	41%	-25%	3%	22%	32µM*
COC(=O)C1=C(C)N(Cc2ccccc2)[C@]23O[C@](C(=O)OC)(C(=O)N2C1c1ccccc1)C1CCCC(=O)C13 (stereo not given in full)	.	.	.	.	12%	.
Cc1cccc(C(=O)NCC(=O)OCc2nc(N)nc(Nc3ccccc3C)n2)c1	-9%	33%	3%	.	.	.
COc1ccc(Nc2nc(-c3c[nH]c4ccccc34)cs2)cc1	-3%	19%	-3%	45µM*	-22%	?
Cc1nonc1CN(C)C(=O)CC1C(=O)NCCN1Cc1cccc(C(F)(F)F)c1 (stereo not given)	-16%	44%	-14%	-8%	-25%	50µM*
CC(C)N1CCc2c(sc(NC(=O)c3ccc(S(=O)(=O)N4CCOCC4)cc3)c2C#N)C1	-16%	15%	22%	-4%	-17%	32µM*
Cc1csc(CN(C)C(=O)CC2C(=O)NCCN2Cc2ccc(F)c(F)c2)n1 (stereo not given)	-5%	14%	-10%	-5%	-16%	.
COc1ccc(C=O)cc1CSc1ccccn1	3%	29%	24µM*	14%	-25%	.
COc1cccc(NS(=O)(=O)c2ccc3c(c2)[C@H]2C=CC[C@H]2[C@@H](c2ccccc2Cl)N3)c1	-24%	19%	.	0%	.	?
O=[N+]([O-])c1cc(CN2CCCC2)ccc1Sc1ccc(Cl)cc1	35µM*	40µM*	2%	40µM*	2%	35µM*
COC1=CC(=O)C=C(OC)C1(O)CC(C)=O	-10%	18%	?	.	.	.
FC(F)(F)c1ccccc1NC(=S)Nc1ccccc1	-1%	38%	-20%	-2%	-24%	50µM*
CC1=C(C(=O)Nc2ccc(C(=O)N3CCN(c4cccc(Cl)c4)CC3)cc2)SCCO1	?	-7%	-6%	?	-5%	45µM*
COc1ccc(C2CC(=O)c3cc(-c4nc(-c5ccc(C)cc5)cs4)c(=O)[nH]c3C2)cc1 (stereo not given)	1%	44%	.	?	.	1.8µM*
SMILES	JMJD2A Tudor inh	HP1b binding inh	PLK1 PBD inh	BAZ2B inh	Sfp inh	G9a inh
Cc1cccc(N2CCN(C(=S)c3ccccc3)CC2)c1	-33%	-6%	-15%	-38%	?	?
O=c1c2c([nH]c3ccc(Br)cc13)CCCC2	-12%	21%	-3%	-5%	9%	?
Cc1ccc(-n2ccnc(NCCc3ccc(S(N)(=O)=O)cc3)c2=O)cc1C	-33%	-2%	.	-29%	.	-29%[59 µM]
NC(=O)NC(=O)COC(=O)c1sc2ccccc2c1Cl	-10%[11.4 µM]	11%	13µM*	2%	7%	-2%
COc1ccccc1Cc1c(C2CCCCC2)nc2c3ccccc3ccn12	.	.	-18%	.	.	.
COCCn1c(SCC(=O)c2ccc(CNC(C)=O)o2)nc2ccccc2c1=O	79µM*	25%	-4%	-10%	3%	-50%[59 µM]
CN(C)c1ccc(/C=C2\C(=O)Nc3ccccc32)cc1	.	.	.	.	56µM*!	14µM*
Cc1ccc2nc3c(c(Nc4ccc(O)cc4)c2c1)CCC3	-22%	42%	-8%	-13%	-8%	?
CS(=O)(=O)Nc1ccc(C(=O)N2CC(=O)Nc3ccccc32)cc1	-3%	44%	-1%	-16%	15%	4%
O=S1(=O)C[C@H](N2CCC(Cc3ccccc3)CC2)[C@@H](COCc2ccccc2)N1	.	.	-6%	.	.	.
FC(F)(F)c1ccccc1NC(=S)N1CCc2ccccc2C1	-11%	45%	-11%	-16%	19%	-9%
O=c1[nH]c(Nc2ccccc2Cl)cc2ccccc12	-7%	27%	-12%	.	.	.
O=C(CSc1nnc(-c2cccnc2)n1-c1ccc(F)cc1)NCc1ccc2c(c1)OCO2	-12%[11.4 µM]	-7%	12µM*	-4%	8%	-12%[59 µM]
CN(C)c1cccc(NC(=O)c2cccc3ccccc23)c1	22µM*	50µM*	-9%	28µM*	-3%	32µM*
CN/S(=N/S(=O)(=O)c1ccccc1)c1ccc(C)cc1 (stereo not given)	-4%	28%	-6%	24%	1%	17%[59 µM]
COc1ccccc1N1CCN(CC(=O)c2ccc(F)cc2)CC1	14µM*	?	-8%	56µM*	40µM*	.
COC(=O)c1ccc(/C=N/Nc2nc(-c3ccc(C)cc3)cs2)cc1	-11%	32%	-17%	-5%	-27%	79µM*
CCC(=O)Nc1sc(Cc2ccccc2)c(C)c1C(N)=O	?	-20%	27µM*	?	?	.
Cc1ccc(S(=O)(=O)N2CCOCC2)cc1C(=O)N1CC(C)CC(C)C1 (stereo not given)	-8%	10%[57 µM]	-9%	.	.	.
